Screening data: PubChem BioAssay, National Center for Advancing Translational Sciences (NCATS)
KDM5B inhibitor: Primary screen for KDM5B Histone Demethylases FDH-coupled qHTS; Lysine-specific demethylase 5B (Homo sapiens), Q9UGL1; KDM5B demethylase, FDH-coupled NADH fluorescence (FDH is formaldehyde dehydrogenase); Potency, µM (series often up to 57.7 µM), actives largely listed as inhibitors; 220,000 tested, 2.6% active; AID 1347165, 2019; active = well fitted inhibition curve with a large enough effect; also: 0% is about no effect; nearly all actives have a fitted effect of over 70% in size
Target sequence (Q9UGL1 whole entry, looked up): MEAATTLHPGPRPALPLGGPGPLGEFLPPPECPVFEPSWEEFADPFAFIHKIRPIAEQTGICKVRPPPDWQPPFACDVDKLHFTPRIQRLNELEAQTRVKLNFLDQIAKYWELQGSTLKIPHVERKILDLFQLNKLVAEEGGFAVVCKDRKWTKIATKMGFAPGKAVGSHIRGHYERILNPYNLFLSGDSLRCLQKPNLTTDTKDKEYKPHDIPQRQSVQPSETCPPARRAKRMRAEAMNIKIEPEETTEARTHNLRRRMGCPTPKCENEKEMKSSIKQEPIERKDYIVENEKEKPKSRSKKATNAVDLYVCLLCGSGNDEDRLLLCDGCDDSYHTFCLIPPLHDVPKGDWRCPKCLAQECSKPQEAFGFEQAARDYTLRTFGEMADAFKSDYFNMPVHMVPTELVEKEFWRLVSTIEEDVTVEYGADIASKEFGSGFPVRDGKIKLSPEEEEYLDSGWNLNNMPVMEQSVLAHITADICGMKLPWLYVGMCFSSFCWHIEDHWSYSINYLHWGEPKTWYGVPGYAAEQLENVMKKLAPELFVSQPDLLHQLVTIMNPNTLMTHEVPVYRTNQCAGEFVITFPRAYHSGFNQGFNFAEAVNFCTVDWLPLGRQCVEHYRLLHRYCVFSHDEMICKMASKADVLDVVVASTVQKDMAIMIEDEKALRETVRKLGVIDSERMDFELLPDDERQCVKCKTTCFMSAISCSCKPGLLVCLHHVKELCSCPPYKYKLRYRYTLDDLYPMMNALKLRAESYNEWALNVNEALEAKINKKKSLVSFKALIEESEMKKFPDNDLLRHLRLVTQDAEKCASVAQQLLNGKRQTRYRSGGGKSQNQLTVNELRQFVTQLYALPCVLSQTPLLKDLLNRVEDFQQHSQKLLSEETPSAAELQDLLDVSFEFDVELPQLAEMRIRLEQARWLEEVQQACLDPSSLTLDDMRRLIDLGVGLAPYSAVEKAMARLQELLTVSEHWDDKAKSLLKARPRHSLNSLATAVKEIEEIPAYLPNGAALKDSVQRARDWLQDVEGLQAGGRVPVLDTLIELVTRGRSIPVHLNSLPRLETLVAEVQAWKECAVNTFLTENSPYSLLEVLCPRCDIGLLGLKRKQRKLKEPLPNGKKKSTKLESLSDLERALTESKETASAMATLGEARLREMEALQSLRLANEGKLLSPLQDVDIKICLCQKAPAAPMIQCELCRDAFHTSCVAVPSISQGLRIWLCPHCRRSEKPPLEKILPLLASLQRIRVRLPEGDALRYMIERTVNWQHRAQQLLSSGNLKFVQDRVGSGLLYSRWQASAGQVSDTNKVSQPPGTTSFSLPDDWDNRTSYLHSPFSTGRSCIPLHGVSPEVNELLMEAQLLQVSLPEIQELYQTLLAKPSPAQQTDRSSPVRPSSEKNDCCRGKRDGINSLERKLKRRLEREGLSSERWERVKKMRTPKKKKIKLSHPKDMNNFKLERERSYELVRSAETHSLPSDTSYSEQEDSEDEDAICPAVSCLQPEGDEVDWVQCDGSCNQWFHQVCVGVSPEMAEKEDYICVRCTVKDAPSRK
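Coupled FDH/NAD⁺ fluorescence readout. KDM5BΔAP 200 nM final; compound titration, 10 min RT preincubation; substrate mix 12.5 µM H3K4me3, 25 µM 2-OG, 50 µM Fe(II), 100 µM ascorbate, 0.25 mM NAD⁺, 0.25 U/mL FDH; ΔRFU over 30 min.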
Active calls of the source: *; i = inactive. The entries come from a sample that favours hits as a whole. Potency is read from the fitted curve at half-maximal effect.

SMILES | KDM5B inhibitor
CN(CCNC(=O)C1CCN(c2nc3cccnc3s2)CC1)C1CCCCC1 | i
COCC(=O)NC[C@H]1CCN(Cc2ccc3c(c2)CCO3)C[C@H]1N(C)C | i
Cn1cc(CN2CCC3(CC2)COc2ccccc2C(=O)N3)cn1 | i
c1cncc(-c2ccnc3nc(CCC4CCCC4)nn23)c1 | i
COc1ccc(-c2cc3nc4c(c(=O)n3[nH]2)CN(C(=O)NCc2ccco2)CC4)cc1 | 25.1µM*
O=S(=O)(NCCO)c1ccc(Cl)c2ccccc12 | i
CC(=O)NC1=NN(C(C)=O)C(c2ccc(OCc3ccccc3F)c(Br)c2)S1 (centres undefined) | i
Cn1ccc2c(C(=O)NCc3cccnc3)nc(-c3cccc(O)c3)cc21 | 39.8µM*
O=C(Nc1cccc(C(F)(F)F)c1)c1nc2c(o1)CCN(Cc1cccs1)CC2 | 31.6µM*
COc1ccc(OC2CCN(C(C)=O)CC2)c(C(=O)NC(C)Cc2cccs2)c1 (centres undefined) | 28.2µM*
C=CC[C@H]1CC=C[C@H](CC=C)N1 | i
Cc1ccc(C)c(CS(=O)(=O)Cc2nc(CC(C)C)no2)c1 | i
CC(C)(C)C(=O)Nc1ccccc1C(=O)NCc1cccnc1 | i
COc1ccc2c(c1)C(C[C@H]1CN(C(=O)C3CCC3)CC[C@H]1CC(=O)O)=NCC2 | 35.5µM*
COc1ccc(C(C(=O)O)N2CCC(C(=O)N3CCCC3)CC2)c(OC)c1 (centres undefined) | i
CN(CC(=O)Nc1ccccc1C(F)(F)F)C(=O)Cc1ccc2ccccc2c1 | i
N#C/C(=C/c1ccc(OC(F)F)cc1)C(=O)Nc1ccccc1Oc1ccccc1 | i
O=C(CN1CC2CC(C1)[C@H]1CCCC(=O)N1C2)NCCN1CCCCC1 (some centres undefined) | i
CCCCC12CN3CCN(CC(C3)/C1=N\NC(=S)NC)C2 | i
O=C(Cn1c2c(c(=O)n1Cc1ccccc1)CCN(Cc1ccccc1)C2)NCc1cnccn1 | i
CCOC(=O)C1CCCN(CC(=O)c2cc(C)n(C3CCS(=O)(=O)C3)c2C)C1 (centres undefined) | i
CCCNC(=O)CN1C(=O)NC(c2ccccc2OCC)C2=C1COC2=O (centres undefined) | i
CC(NC(=O)c1ccco1)C(=O)Nc1nc(-c2ccc3ccccc3c2)cs1 (centres undefined) | i
Clc1cc(NCCc2ccccn2)n2nccc2n1 | i
Cc1csc(NC(=O)c2nc3c(o2)CCN(Cc2c(F)cccc2F)CC3)n1 | i
SMILES | KDM5B inhibitor
O=C1CCCCC(Cc2ccccc2)(C(=O)NCc2ccc(F)cc2)N1 (centres undefined) | i
COc1ccc(Cn2cc(C(=O)c3ccc(F)cc3)c(=O)c3cc4c(cc32)OCCO4)cc1 | i
CC(C)CCN1CCC2(Cc3ccccc3CNC2=O)C1 (centres undefined) | i
CCN(Cc1nc2cc(Cl)ccc2c(=O)[nH]1)C(=O)CNC(=O)c1ccc(C(F)(F)F)cc1 | i
CCNC(=O)N1CCc2c(c(-c3nncn3-c3ccccc3)nn2C)C1 | i
Cc1csc(NC(=O)CCc2nc(-c3ccsc3)no2)n1 | i
Cc1nc2ccc(NC(=O)Cc3cccc(C(F)(F)F)c3)cc2s1 | i
CCCc1nc(C(=O)NCc2nc(C)cc(C(F)(F)F)n2)cs1 | i
COc1ccc2nc3n(c2c1)[C@@H](CNCc1ccc(C#N)cc1)COC3 | 28.2µM*
CCc1cccc2c(C3=CCN(C(=O)c4ccccc4)CC3)c[nH]c12 | i
COc1ccc(OC)c(-c2ncc3c(n2)OCCN(c2cccc(C(F)(F)F)c2)C3=O)c1 | i
CC(C)C(NC(=O)c1nn(C)c(=O)c2ccccc12)c1ccccc1 (centres undefined) | i
O=C1[C@@H]2C[C@@H](CN2Cc2cnc3ccccc3c2)Oc2ccccc2N1CC1CC1 | 44.7µM*
O=C(c1ccco1)N1CC[C@@H]2COCCN(Cc3ccccc3)[C@@H]2C1 | i
N#Cc1ccc(COC(=O)c2ccc(N3CCOCC3)nc2)c(F)c1 | i
CCc1ccc(NC(=O)c2ncoc2-c2cccc(OC)c2)cc1 | i
O=C(CCC[C@@H]1[C@H]2CCCN3CCC[C@@H](CN1C(=O)C1CCC1)[C@@H]23)NCC1CC1 | i
CCOCC(=O)N1CCC2(CC1)NCCc1c2[nH]c2ccc(OC)cc12 | 15.8µM*
Cn1c(CC(=O)Nc2cccc(C(F)(F)F)c2)nnc1SCC(=O)c1ccc(C#N)cc1 | i
O=S(=O)(c1cccs1)N1CCOc2ccc(COCc3ccc(Cl)cc3)cc2C1 | i
O=C(NC1CCN(c2nc3ncccc3o2)CC1)C1CCCC1 | 35.5µM*
Cc1nn2c(NCCN(C)C)cc(C(C)C)nc2c1-c1ccccc1 | i
O=C(c1ccc2c(c1)OCO2)N(Cc1ccccc1)Cc1ccccc1 | i
CNC(=O)c1cc2cc(-c3c(C)noc3C)nc(-c3cnn(C)c3)c2o1 | i
Cc1ccc(NC(=O)CSc2nc(-c3ccccc3Cl)nc3cc(=O)[nH]n23)c(C)c1 | i
SMILES | KDM5B inhibitor
O=C(NC1CC(=O)N(c2cccc(F)c2)C1)C1CCCCC1 (centres undefined) | i
CN(C)CCCn1ccnc1C1CCN(C(=O)C2CCCN(C)C2)CC1 (centres undefined) | i
CCCCN(C)S(=O)(=O)NC1CCCN(c2ncccn2)C1 (centres undefined) | i
CC(C)c1nc2c(c(-c3ccc(O)cc3)n1)CN(Cc1ccc(C(F)(F)F)cc1)CC2 | i
CCc1ccc(-c2cc3c(=O)[nH]nc(SCC(=O)NC4CCCC4)n3n2)cc1 | i
Cc1ccc2nc(C(=O)NCCc3nc(C)cc(C(F)(F)F)n3)cn2c1 | i
Cc1ccc(S(=O)(=O)N(C)C(C)c2cc3ccccc3o2)c(C)c1 (centres undefined) | i
COc1cccc2c1CCN=C2C[C@H]1CN(C(=O)C2CCC2)CC[C@H]1CC(=O)O | 35.5µM*
CSc1ncc(C(=O)Nc2ccccc2C)c(-c2ccccc2)n1 | i
N#Cc1ccc(CN2CC3(C2)NC(=O)c2ccccc2O3)cc1 | i
O=C(N[C@H]1C[C@H]2C(=O)NC[C@@H](CCC(=O)N3CCN(c4ccccc4)CC3)N2C1)C1CC1 | i
c1cc(-c2ccc3c(c2)OCCCO3)n2nc(C3CCC3)nc2n1 | 15.8µM*
COc1ccc(C2C(C(C)=O)=C(O)C(=O)N2c2cccc(OC)c2)cc1 (centres undefined) | i
Cc1nc(CN2CC3(CCN(C)C3)c3cc(C(=O)NCc4ccccc4)ccc32)cs1 (centres undefined) | 35.5µM*
Cc1cccc(C(=O)NCCc2c[nH]c3ccc(C)cc23)c1 | i
COc1cccc(CNC(=O)CCC2CCN(S(=O)(=O)c3ccccc3)CC2)c1 | i
COc1ccc(/C=C/C(=O)CC(=O)c2cc(Cl)ccc2O)cc1 | i
Cc1ccc(CCNC(=O)c2cc3c(=O)[nH]c(C)cn3n2)cc1 | i
Cc1ccc(S(=O)(=O)N[C@@H]2CN(C)C[C@H]2CN(C)C)cc1F | i
Cc1ccc(C2(O)CCN(c3ncccc3C(F)(F)F)CC2)nc1 | i
O=C(Nc1cccnc1)c1nc2c(o1)CCN(Cc1ccc(F)c(F)c1)CC2 | i
O=C(NNC(=O)c1ccc2c(c1)CCCC2)c1cccnc1 | i
Cc1occc1-c1nnc(SC(C(=O)NCc2cccnc2)C(C)C)o1 (centres undefined) | i
CN1CCN(C(NC(=O)c2cccs2)C(=O)c2ccccc2)CC1 (centres undefined) | i
CC(C)(C)CC(=O)Nc1cnc(-c2cccc(Cl)c2)nc1 | i
CCNC(=O)CC1COc2ccc(C(=O)NCCOC)cc2N1C (centres undefined) | 31.6µM*
Cn1cc(-c2cnc(Nc3ccncc3)c3c2CCO3)cn1 | 35.5µM*
O=C(O)CC1CCOCC1 | i
